Unmarked numbers belong to inactive results. How the calls were made is not given here.
Tested on: Potassium Channel [KATP]
Test: CYP450 and receptor off-target profile – biochemical, Ricerca HitProfilingScreen, selectivity assay for S1P4 agonist project, late-stage follow-up (AID 504400)
Details: Ricerca radioligand binding/enzyme panel plus CYP450, at 10 µM, hits give high values

Question: For `Clc1ccc(OCCOc2ccc(Br)nc2Br)c(Cl)c1`, which inhibition is on record?
Answer: 20%
